Assay [1] in a line: antimalarial activity against Dd2 strain (AID 2302;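 active = growth inhibition above 50% at the single 2 µM test dose, taken to imply half-maximal potency below 2 µM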;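 also: 0% = DMSO untreated growth and 100% = chloroquine plus artemisinin killed control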). Conditions: P. falciparum Dd2 in RBCs, LDH growth readout, 72 h; at 2 µM; stronger effect = higher value.
Assay [2] is described as follows: HepG2 cytotoxicity, primary screen, cytotoxicity control for P. falciparum antimalarial project, cell-based, ATP luminescence (AID 2303;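 active = inhibition above 50%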;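 also: 0% = DMSO wells and 100% = digitonin-killed cells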). Conditions: HepG2 viability, 24-48 h, at 10 µM, stronger effect = higher value.
Assay [3] has as its target L-lactate dehydrogenase (Plasmodium falciparum (isolate CDC / Honduras)) (UniProt Q27743). The assay can be described thus: PfLDH activity inhibition – cell lysate, 3D7 strain, counter-screen for P. falciparum growth inhibition project (AID 2304).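 Also: 0% = vehicle and 100% = reference inhibitor.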 Conditions: P. falciparum 3D7 crude extract, LDH APAD/NBT absorbance; at 2 µM; stronger effect = higher value. A general note: Counterscreens check selectivity or assay interference.

Assay [4] is described as follows: inhibition of 3D7 malaria parasite growth – strain 3D7 (AID 2306).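 Also: 0% = DMSO wells and 100% = chloroquine plus artemisinin control wells.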 As to conditions: P. falciparum 3D7 erythrocytic growth, LDH absorbance, 72 h; at 2 µM; stronger effect = higher value.
The target in assay [5] is Calcium-dependent protein kinase 1 (Plasmodium falciparum (isolate 3D7)) (UniProt P62344). The assay can be described thus: PfCDPK1 kinase inhibitors, biochemical, TCAMS library (AID 1159585; cut-off not given, nearly all actives have IC50 up to about 0.98 µM;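 also: inhibitors leave more ATP so luminescence rises with inhibition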). As to conditions: recombinant PfCDPK1, Kinase-Glo ATP depletion luminescence.
Calcium-dependent protein kinase 1 (Plasmodium falciparum (isolate 3D7)), sequence (P62344 whole entry, looked up): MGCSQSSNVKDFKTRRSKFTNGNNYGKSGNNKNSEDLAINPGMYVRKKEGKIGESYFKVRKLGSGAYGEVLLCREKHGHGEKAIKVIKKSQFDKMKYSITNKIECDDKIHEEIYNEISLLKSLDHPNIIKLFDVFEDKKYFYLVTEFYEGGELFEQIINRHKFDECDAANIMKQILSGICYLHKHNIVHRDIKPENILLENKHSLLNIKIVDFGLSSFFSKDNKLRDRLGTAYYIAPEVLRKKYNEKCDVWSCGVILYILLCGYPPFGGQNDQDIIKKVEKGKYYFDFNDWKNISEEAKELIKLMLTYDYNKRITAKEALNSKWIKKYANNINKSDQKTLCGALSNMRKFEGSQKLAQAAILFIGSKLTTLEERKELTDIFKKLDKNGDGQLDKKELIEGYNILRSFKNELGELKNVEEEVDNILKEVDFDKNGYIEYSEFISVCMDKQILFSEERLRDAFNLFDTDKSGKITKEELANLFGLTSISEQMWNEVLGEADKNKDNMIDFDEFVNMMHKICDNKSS
Assay [6] concerns the target Plasmodium falciparum protein kinase 6 (PK6, PF3D7_1337100) (UniProt Q8IDW1). The assay can be described thus: PfPK6 kinase inhibitors, biochemical, TCAMS library (AID 1159586). As to conditions: recombinant PfPK6, Kinase-Glo ATP depletion luminescence.
The target in assay [7] is Protein kinase 7 (PK7), Plasmodium falciparum 3D7 (PF3D7_0213400) (UniProt Q7YTF7). Nature of the assay: inhibition of Plasmodium PK7 catalytic activity – biochemical, TCAMS antimalarial set, Kinase-Glo luminescence (AID 1159587). Conditions: recombinant PfPK7, Kinase-Glo ATP depletion luminescence. In general terms: Kinase-Glo reads ATP consumption through a luciferase reaction.
Protein kinase 7 (PK7), Plasmodium falciparum 3D7 (PF3D7_0213400), sequence (Q7YTF7 1-343): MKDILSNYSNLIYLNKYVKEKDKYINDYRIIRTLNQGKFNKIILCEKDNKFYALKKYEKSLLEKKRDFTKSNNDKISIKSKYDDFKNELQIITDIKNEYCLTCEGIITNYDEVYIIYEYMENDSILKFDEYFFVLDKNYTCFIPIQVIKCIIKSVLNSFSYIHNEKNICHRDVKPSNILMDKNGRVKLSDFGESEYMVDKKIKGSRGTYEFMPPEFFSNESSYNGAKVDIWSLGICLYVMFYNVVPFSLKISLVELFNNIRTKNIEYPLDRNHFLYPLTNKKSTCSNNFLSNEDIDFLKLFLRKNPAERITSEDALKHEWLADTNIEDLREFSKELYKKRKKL

In assay [8] the target is Calcium-dependent protein kinase 4 (Plasmodium falciparum (isolate 3D7)) (UniProt Q8IBS5). The assay can be described thus: PfCDPK4 kinase inhibitors, biochemical, TCAMS library (AID 1159588; cut-off not given, nearly all actives have IC50 up to about 0.91 µM). Conditions: recombinant PfCDPK4, Kinase-Glo ATP depletion luminescence.
Calcium-dependent protein kinase 4 (Plasmodium falciparum (isolate 3D7)), sequence (Q8IBS5 whole entry, looked up): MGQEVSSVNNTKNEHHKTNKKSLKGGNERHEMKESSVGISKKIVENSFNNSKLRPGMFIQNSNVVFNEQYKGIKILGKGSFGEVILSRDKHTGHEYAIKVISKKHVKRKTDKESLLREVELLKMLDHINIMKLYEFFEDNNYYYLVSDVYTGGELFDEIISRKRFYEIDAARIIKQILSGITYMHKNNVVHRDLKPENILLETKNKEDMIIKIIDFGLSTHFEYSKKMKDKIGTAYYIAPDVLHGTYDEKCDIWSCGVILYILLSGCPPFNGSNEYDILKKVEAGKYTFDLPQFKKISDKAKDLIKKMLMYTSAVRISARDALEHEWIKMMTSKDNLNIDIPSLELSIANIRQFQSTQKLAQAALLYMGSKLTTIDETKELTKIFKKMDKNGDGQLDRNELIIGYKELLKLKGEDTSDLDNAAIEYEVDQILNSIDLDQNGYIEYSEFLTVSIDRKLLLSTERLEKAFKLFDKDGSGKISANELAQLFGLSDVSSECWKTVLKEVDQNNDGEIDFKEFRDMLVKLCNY

Molecules are shown by their SMILES. Values without a mark were called inactive. For some of these results: Entries with a potency or affinity are not part of this list. Active and inactive are the calls of the source. Unless noted, no rule for the calls is given here.

L-lactate dehydrogenase (Plasmodium falciparum (isolate CDC / Honduras)), sequence (Q27743 whole entry, looked up): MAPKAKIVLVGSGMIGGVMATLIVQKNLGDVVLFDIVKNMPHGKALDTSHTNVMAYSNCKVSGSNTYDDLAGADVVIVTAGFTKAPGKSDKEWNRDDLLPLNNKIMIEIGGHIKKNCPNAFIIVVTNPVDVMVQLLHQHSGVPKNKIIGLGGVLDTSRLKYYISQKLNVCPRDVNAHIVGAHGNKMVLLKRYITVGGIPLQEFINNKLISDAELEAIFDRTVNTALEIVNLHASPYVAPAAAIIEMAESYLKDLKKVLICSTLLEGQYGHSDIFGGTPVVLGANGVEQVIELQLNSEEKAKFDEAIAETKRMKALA
Plasmodium falciparum protein kinase 6 (PK6, PF3D7_1337100), sequence (Q8IDW1 1-305): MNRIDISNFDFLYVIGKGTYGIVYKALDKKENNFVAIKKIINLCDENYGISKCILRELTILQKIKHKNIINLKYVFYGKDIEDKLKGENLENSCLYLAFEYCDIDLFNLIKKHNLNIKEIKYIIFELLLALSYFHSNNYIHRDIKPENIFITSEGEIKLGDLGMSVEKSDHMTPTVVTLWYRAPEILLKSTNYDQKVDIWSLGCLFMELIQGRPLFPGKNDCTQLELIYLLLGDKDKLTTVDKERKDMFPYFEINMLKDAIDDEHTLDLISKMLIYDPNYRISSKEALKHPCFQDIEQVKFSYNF

Take `Cc1cc(N)c2cc(NC(=O)c3cccc(C(=O)Nc4ccc5nc(C)cc(N)c5c4)c3)ccc2n1`: the growth inhibition in assay [1] is 92% (active); in assay [4] it was 94% (active). The values for the inhibition in assay [2] and in assay [3] were 9% and 4%, respectively. The outcome in assay [5], in assay [6], in assay [7] and in assay [8] was inactive.

Consider `COc1cc2nc(NCCc3ccccc3)nc(NCc3ccc(C#N)cc3)c2cc1OC`, for which the growth inhibition in assay [1] and in assay [4] was 100% (active) each time. In addition, the inhibition is 52% (active) in assay [2] and 0% in assay [3]. In addition, the outcome in assay [5], in assay [6], in assay [7] and in assay [8] was inactive.

For the molecule `Cc1cccc2[nH]c(-c3cccc(-c4cccc(NC(=O)C(C)CN(C)C)c4)c3)nc12` (stereo not given), the growth inhibition in assay [1] is 97% (active); in assay [4], 101% (active). The inhibition in assay [2] was 16%; in assay [3] it was -3%. Besides, the result in assay [5], in assay [6], in assay [7] and in assay [8] was inactive.

As to `CC(C)CNCc1cccc(-c2cccc(CN(CCCN3CCN(C)CC3)C(=O)CCC3CCCC3)c2)c1`, the values for the growth inhibition in assay [1] and in assay [4] were 96% (active) and 100% (active), respectively. For the same molecule, the values for the inhibition in assay [2] and in assay [3] were 45% and -7%, respectively. Further, the outcome in assay [5], in assay [6], in assay [7] and in assay [8] was inactive.

As for `COc1ccc2c(NN=Cc3cccc([N+](=O)[O-])c3)cc(C)nc2c1`, the growth inhibition in assay [1] was 97% (active); in assay [4], 101% (active). In addition, the inhibition in assay [2] was 18%; in assay [3] it was -6%. Also, the outcome in assay [5], in assay [6], in assay [7] and in assay [8] was inactive.

Regarding `Cc1cccc2[nH]c(-c3cccc(-c4ccc(NC(=O)C5CCN(C)CC5)cc4)c3)nc12`, the growth inhibition was 100% (active) in assay [1] and 101% (active) in assay [4]. Moreover, the results for the inhibition in assay [2] and in assay [3] were 16% and 3%, respectively. The result in assay [5], in assay [6], in assay [7] and in assay [8] was inactive.

As to `Cc1nc(SCC(=O)N2CCCC2=O)c2c(C)c(C)sc2n1`, the growth inhibition in assay [1] was 0%; in assay [4] it was 96% (active). Moreover, the results for the inhibition in assay [2] and in assay [3] were 45% and 2%, respectively. Besides, the outcome in assay [5], in assay [6], in assay [7] and in assay [8] was inactive.

As for `O=C(Nc1ccc(N2CCN(C(=O)C=Cc3ccccc3)CC2)c(Cl)c1)c1ccc([N+](=O)[O-])o1`, the figures for the growth inhibition in assay [1] and in assay [4] were 90% (active) and 97% (active), respectively. The inhibition was 98% (active) in assay [2] and -5% in assay [3]. In addition, the outcome in assay [5], in assay [6], in assay [7] and in assay [8] was inactive.

As for `CCCCCCN1CCC(NCc2cccc(C#N)c2)CC1`, the growth inhibition in assay [1] was 9%; in assay [4] it was 97% (active). Further, the inhibition in assay [2] is 5%; in assay [3], -1%. Besides, the result in assay [5], in assay [6], in assay [7] and in assay [8] was inactive.

As for `Fc1cc(Cl)ccc1Nc1ccnc(Nc2ccc3cn[nH]c3c2)n1`, the results for the growth inhibition in assay [1] and in assay [4] were 56% (active) and 97% (active), respectively. The inhibition was 8% in assay [2] and -3% in assay [3]. The outcome in assay [5], in assay [6], in assay [7] and in assay [8] was inactive.

On to `Cn1nccc1C(=O)NCCNCc1cccc(-c2cccc(-c3nc4ccc(F)cc4[nH]3)c2)c1`, for which the growth inhibition in assay [1] was 7%; in assay [4] it was 100% (active). Besides, the results for the inhibition in assay [2] and in assay [3] were 38% and 0%, respectively. Moreover, the outcome in assay [5], in assay [6], in assay [7] and in assay [8] was inactive.

Take `Cc1ccccc1C1CCN(C2CCC(NC(=O)/C=C/c3ccc(C(F)(F)F)cc3F)CC2)CC1` (stereo not given): the growth inhibition is 58% (active) in assay [1] and 99% (active) in assay [4]. The inhibition is 72% (active) in assay [2] and -2% in assay [3]. Further, the outcome in assay [5], in assay [6], in assay [7] and in assay [8] was inactive.

Turning to `Nc1ccc2nc(C=Cc3ccc(Cl)cc3)[nH]c2c1`, the growth inhibition in assay [1] was 83% (active); in assay [4] it was 91% (active). The inhibition in assay [2] was 19%; in assay [3], 1%. Moreover, the outcome in assay [5], in assay [6], in assay [7] and in assay [8] was inactive.

In the case of `O=C(Nc1cccc(-c2cccc(-c3nc4ccc(C(F)(F)F)cc4[nH]3)c2)c1)c1ccoc1`, the growth inhibition was 61% (active) in assay [1] and 99% (active) in assay [4]. In addition, the inhibition in assay [2] is 32%; in assay [3], -2%. Moreover, the result in assay [5], in assay [6], in assay [7] and in assay [8] was inactive.

For the molecule `CCCOc1cc(OCCC)cc(-c2ccc(C(=O)Nc3ccc4ccc(C)nc4c3)c(=O)[nH]2)c1`, the growth inhibition in assay [1] is 76% (active); in assay [4], 101% (active). Moreover, the inhibition in assay [2] was 11%; in assay [3], 5%. In addition, the outcome in assay [5], in assay [6], in assay [7] and in assay [8] was inactive.

For `CCNc1cc(CC)nc(Nc2ccc(C)cc2)n1`, the growth inhibition was 24% in assay [1] and 100% (active) in assay [4]. In addition, the figures for the inhibition in assay [2] and in assay [3] were 22% and -1%, respectively. In addition, the outcome in assay [5], in assay [6], in assay [7] and in assay [8] was inactive.

Take `Clc1ccc(Cl)c2[nH]c(CNCCCNc3nc4ccccc4[nH]3)cc12`: the figures for the growth inhibition in assay [1] and in assay [4] were 39% and 100% (active), respectively. Moreover, the values for the inhibition in assay [2] and in assay [3] were 88% (active) and -6%, respectively. For the same molecule, the result in assay [5], in assay [6], in assay [7] and in assay [8] was inactive.

Regarding `CCCCCCN(CCCCCC)CC(O)c1cc(-c2ccc(Cl)cc2)nc2c(C)cc(C)cc12` (stereo not given), the growth inhibition in assay [1] and in assay [4] was 98% (active) throughout. Further, the inhibition is 27% in assay [2] and -2% in assay [3]. For the same molecule, the outcome in assay [5], in assay [6], in assay [7] and in assay [8] was inactive.

For `COc1ccc(C2CC(c3cccs3)=NN2C(=O)CNc2ccccc2F)cc1OC` (stereo not given), the growth inhibition in assay [1] was 45%; in assay [4], 87% (active). In addition, the inhibition in assay [2] was 11%; in assay [3], 2%. For the same molecule, the result in assay [5], in assay [6], in assay [7] and in assay [8] was inactive.

Consider `Cc1cc(N2CCCC2)nc(Nc2ccc(NC(=O)c3ccco3)cc2)n1`, for which the growth inhibition is 43% in assay [1] and 100% (active) in assay [4]. The values for the inhibition in assay [2] and in assay [3] were 23% and -3%, respectively. Besides, the outcome in assay [5], in assay [6], in assay [7] and in assay [8] was inactive.

Usually inhibition stands for the drop in the measured response relative to a control, in per cent.

These data come from PubChem BioAssay.
